PvdQ acylase = P. aeruginosa PvdQ acylase inhibition | purified PvdQ acylase, fluorescence plate reader | inhibition, % at 10 µM | hit rate 0.063% among 340,000 | AID 488965; in the data active means inhibition above about 30%, passing the limit was not always enough; inconclusive means no clear call, values can overlap the other calls;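 further: 0% = vehicle neutral wells and 100% = reference inhibitor wells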
dFosB act-1 = activators of mouse delta FosB homodimer. purified delta FosB, TAMRA-CDK5 oligo fluorescence polarization; percent of positive-control signal above neutral wells. activation, % at 25 µM. hit rate 0.99% among 340,000. AID 493131;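 active means mean activation above about 17%, with every replicate also reaching it, limit read from the data, passing the limit was not always enough; inconclusive means only one of the two conditions met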
Target sequence (P13346 whole entry, looked up): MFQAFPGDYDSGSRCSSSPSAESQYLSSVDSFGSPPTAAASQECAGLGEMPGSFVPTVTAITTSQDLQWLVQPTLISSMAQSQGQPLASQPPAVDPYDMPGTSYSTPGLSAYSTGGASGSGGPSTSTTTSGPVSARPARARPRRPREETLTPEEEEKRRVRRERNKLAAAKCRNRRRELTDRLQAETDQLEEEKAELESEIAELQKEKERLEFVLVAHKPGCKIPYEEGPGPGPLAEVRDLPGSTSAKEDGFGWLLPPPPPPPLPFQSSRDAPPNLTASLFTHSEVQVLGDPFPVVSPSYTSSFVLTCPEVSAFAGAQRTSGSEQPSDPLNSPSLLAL
PglD inh = blocks C. jejuni PglD acetyltransferase activity | purified PglD enzyme, DTNB colorimetric CoA detection | inhibition, % at 12.5 µM | hit rate 0.098% among 360,000 | AID 602405; in the data active means inhibition above about 16%, passing the limit was not always enough; inconclusive means no clear call, values can overlap the other calls
FGF22 binding = shifts melting point of recombinant human FGF22 | recombinant FGF22 thermal shift, SYPRO orange fluorescence; percent of sucrose octasulfate shift, DMSO zero | Q9HCT0 | activity (Tm shift, normalised), % at 9.99 µM | AID 651658 | hit rate 1.5% among 340,000;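 active means mean Tm shift, scaled 0 neutral to 100 positive control, at about 1.3% or above, every replicate too, limit read from the data; inconclusive means no clear call, values can overlap the other calls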
SIRT5 inh = sirtuin-5 (human) deacylase inhibition; Q9NXA8; Purified SirT5, succinyl-peptide AMC, trypsin-coupled fluorescence; inhibition, % at 15 µM; hit rate 1.1% among 330,000; AID 652115; in the data active means inhibition above about 15%; inconclusive means no clear call, values can overlap the other calls
Target sequence (Q9NXA8 whole entry, looked up): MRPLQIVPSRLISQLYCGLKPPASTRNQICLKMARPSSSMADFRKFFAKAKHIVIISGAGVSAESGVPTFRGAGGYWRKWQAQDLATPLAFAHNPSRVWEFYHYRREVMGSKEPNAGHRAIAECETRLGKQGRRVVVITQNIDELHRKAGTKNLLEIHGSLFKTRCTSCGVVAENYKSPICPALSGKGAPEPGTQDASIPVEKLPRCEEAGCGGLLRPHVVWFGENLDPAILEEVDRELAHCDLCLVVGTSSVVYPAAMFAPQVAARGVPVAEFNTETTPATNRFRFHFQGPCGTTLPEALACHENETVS
CDK5 inh = CDK5/p35 (human) kinase inhibition; Recombinant CDK5/p35, ADP-Glo luminescence, 60 min; inhibition, % at 10 µM; hit rate 0.01% among 330,000;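 active means highest replicate inhibition of at least 50% and at least 75% of replicates reaching 50%; inconclusive means only one of the two criteria met; inactive means both criteria failed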;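 further: plate controls were DMSO neutral control for no effect and GW8510 at 10 µM for full effect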
dFosB act-2 = delta FosB (mouse) homodimer activation; shares compounds with dFosB act-1; activation, % at 24.9 µM; 2,400 tested, under 10 active; purified delta FosB, TAMRA-CDK5 oligo fluorescence polarization; normalised: neutral wells 0, positive control 100;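 active means highest replicate activation at or above 34% and every replicate reaching that threshold; inconclusive means meets only one of the two criteria; inactive means meets neither criterion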;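 further: higher polarization means more probe DNA bound by delta FosB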
* marks the source's active call; other numbers are inactive results; ? = inconclusive; . = not tested or not shown. In the library only some 2.8% were active in any assay of this set; here they are far more common.

SMILES	PvdQ acylase	dFosB act-1	PglD inh	FGF22 binding	SIRT5 inh	CDK5 inh	dFosB act-2
Cc1cccc(S(=O)(=O)N[C@@H]2CC[C@H](CCNC(=O)CCN3CCCCC3)O[C@@H]2CO)c1	.	.	0.6	-0.3	1.6	.	.
Cc1nn(C)c(Cl)c1/C=C/C(=O)O	-5.8	0.7	.	0.2	-4.5	-1.1	.
CCC(=O)N1[C@H](CO)[C@H](c2ccc(-c3ccccc3)cc2)[C@H]1CNC(=O)COC	.	.	.	.	-1.3	.	.
C[C@@H](NC(=O)C[C@@H]1C=C[C@H](NC(=O)CN2CCOCC2)[C@@H](CO)O1)c1ccccc1	.	.	0.3	-0.5	6.8	.	.
O=C(Cn1nc(C(=O)O)c2ccccc2c1=O)Nc1cccc(S(=O)(=O)N2CCCCCC2)c1	11.2	32.3*	.	0.2	.	4.6	-0.9
C[C@H](NC(=O)C[C@H]1CC[C@H]2[C@@H](COC[C@H](O)CN2C(=O)Nc2cccc(F)c2)O1)c1ccccc1	.	.	2.6	0.0	2.5	.	.
O=C(COC(=O)c1cc(Cl)ccc1O)Nc1ccc2c(c1)OCCO2	-14.7	29.7*	-3.1	0.1	-0.4	0.2	0.8
C[C@H]1CN([C@@H](C)CO)C(=O)c2cccc(NS(C)(=O)=O)c2O[C@H]1CN(C)C	.	.	-0.9	-0.4	-2.9	.	.
CO[C@@H]1CN(C)C(=O)c2ccc(NS(C)(=O)=O)cc2OC[C@H](C)N(Cc2cccnc2)C[C@@H]1C	.	.	1.8	0.2	-8.6	.	.
O=C(NC(C(=O)N/N=C/c1cccc2ccccc12)c1n[nH]c(=O)c2ccccc12)c1ccccc1 (configuration not stated)	-6.5	27.5*	-1.9	.	.	-0.6	8.1
Cc1ccc(S(=O)(=O)N(C)C[C@H]2OCCCC[C@@H](C)Oc3ccc(NC(=O)NC4CCCCC4)cc3C(=O)N([C@@H](C)CO)C[C@H]2C)cc1	.	.	1.4	-0.3	11.6	.	.
CO[C@H]1CN(C)C(=O)c2cc(NC(=O)Nc3ccccc3)ccc2OC[C@@H](C)N(C(=O)CC2CC2)C[C@@H]1C	.	.	1.2	0.1	3.2	.	.
COc1cccc(-n2c(SCC(=O)Nc3cc(C)on3)nc3c([nH]c4ccccc43)c2=O)c1	-10.7	39.2*	1.8	-0.1	-1.5	-2.0	3.2
Cc1ccc(NC(=O)Cn2cc(C(F)(F)F)cc(Cl)c2=O)cc1Cl	-6.2	22.7*	.	0.4	-2.0	-0.8	5.6
CC(=O)n1cc(/C=N/NC(=O)c2cccc(O)c2)c2ccccc21	-13.2	27.4*	-0.7	-0.1	2.0	-1.4	6.0
Cc1cc2cc(C)c3nnc(SCC(=O)Nc4ccc(S(=O)(=O)N5CCCCC5)cc4)n3c2cc1C	1.0	21.8*	.	-0.1	-1.2	0.1	2.0
O=C(Nc1c[nH]c(=O)[nH]c1=O)c1ccc2c(c1)C(=O)N(c1cccc([N+](=O)[O-])c1)C2=O	-11.8	-1.2	7.0	-0.1	1.9	0.9	.
C[C@H](CO)N1C[C@H](C)[C@@H](CN(C)C(=O)C2CCC2)Oc2cc(-c3ccc(C(=O)N(C)C)cc3)ccc2S1(=O)=O	.	.	9.4	0.0	-2.0	.	.
Cc1[nH]nc2nc(SCC(=O)NC3CCCCC3)n(-c3ccc(Br)cc3)c(=N)c12	-11.6	51.8*	-0.5	0.2	0.2	.	1.0
C[C@H]1CN([C@@H](C)CO)C(=O)Cc2cc(NS(=O)(=O)c3ccc(Cl)cc3)ccc2O[C@H]1CN(C)CC1CCCCC1	.	.	0.4	0.1	.	.	.
Cc1ccc2nc(NC(=O)CNS(=O)(=O)c3ccc(Br)s3)sc2c1	-2.4	19.4*	6.0	.	.	-8.0	-4.7
O=C(NCCc1ccccc1)C1CCC(CNc2nc(=S)[nH]c3ccccc23)CC1 (configuration not stated)	0.4	23.6*	.	0.7	-1.2	-2.3	5.8
CCCCn1c(N)c(N(CCC(C)C)C(=O)C2CC(=O)N(c3cccc(SC)c3)C2)c(=O)[nH]c1=O (configuration not stated)	-5.4	39.7*	11.0	0.2	5.8	-4.0	6.1
O=C(CSc1n[nH]c(-c2ccc(S(=O)(=O)N3CCCCC3)cc2)n1)Nc1nccs1	-13.5	63.6*	.	.	.	-0.6	5.1
CC(=O)N1[C@H](CO)[C@H](c2ccc(C3=CCCC3)cc2)C12CN(C(=O)C1CC1)C2	.	.	.	-0.1	-4.2	.	.
SMILES	PvdQ acylase	dFosB act-1	PglD inh	FGF22 binding	SIRT5 inh	CDK5 inh	dFosB act-2
O=C(Nc1cc(Br)ccc1O)c1cc(-c2cccs2)on1	-12.7	49.0*	-6.5	-0.2	-2.3	-3.2	-4.2
CO[C@H]1CN(C)C(=O)c2cc(NC(=O)C3CC3)ccc2OC[C@H](C)N(Cc2cccnc2)C[C@H]1C	.	.	1.9	-0.3	-0.7	.	.
C[C@H]1CN([C@@H](C)CO)S(=O)(=O)c2ccc(C#Cc3ccncc3)cc2O[C@H]1CN(C)S(=O)(=O)c1ccccc1	.	.	3.1	-0.2	2.4	.	.
Cc1ccc(S(=O)(=O)N[C@H]2CC[C@H](CC(=O)NCCc3ccncc3)O[C@@H]2CO)cc1	.	.	-0.4	0.0	1.5	.	.
Cc1ccc(S(=O)(=O)c2nc(-c3ccco3)oc2NCC2CCCO2)cc1 (configuration not stated)	-2.7	-2.9	.	.	.	2.9	.
O=[N+]([O-])c1ccc2[nH]cc(S(=O)(=O)N3CCN(c4cccc(Cl)c4)CC3)c2c1	-1.2	25.9*	-1.4	0.3	-3.8	0.3	4.4
CCCNC(=O)N1C[C@@H]2[C@H](c3ccccc31)[C@@H](CO)N2C(=O)Nc1ccccc1	.	.	3.2	-0.4	-2.3	.	.
C#CCn1c(=NC(=O)c2ccco2)sc2cccc(Cl)c21	-6.8	26.2*	.	-0.1	12.2	-3.0	4.2
COc1ccc(S(=O)(=O)N(C)C[C@@H]2Oc3ccc(NC(=O)Nc4ccc(C(F)(F)F)cc4)cc3CC(=O)N([C@@H](C)CO)C[C@@H]2C)cc1	.	.	2.7	0.0	10.5	.	.
C[C@H](CO)N1C[C@H](C)[C@@H](CN(C)S(C)(=O)=O)Oc2ccc(NC(=O)Nc3ccc(F)cc3)cc2C1=O	.	.	2.0	-0.1	.	.	.
O=C(/C=C/c1ccc(Cl)cc1)NC(=S)Nc1ccc(NC(=O)c2ccco2)cc1	-1.4	84.6*	.	.	.	0.8	0.3
COc1cc(C(=O)NCc2ccc(-c3nc4ccccc4o3)cc2)cc(OC)c1OC	8.3	27.3*	-2.7	.	.	-1.8	5.3
COc1ccc(N(CC(=O)Nc2ccc(F)c(Cl)c2)S(=O)(=O)c2c(C)noc2C)cc1	7.5	27.8*	-0.7	.	.	-0.2	2.3
Cc1ccc(NC(=O)/C(=C\c2cccnc2)NC(=O)c2ccco2)cc1	-6.2	4.9	.	.	.	1.9	.
O=C(CN1CCN(S(=O)(=O)c2ccc(Cl)cc2)CC1)NCc1cccs1	-2.8	1.4	.	.	-25.9	0.6	.
Cc1cccc(Nc2nc(N)nc(-c3oc4ccccc4c3C)n2)c1	-1.7	78.5*	5.9	38.8*	-9.9	1.3	-0.6
O=C(Nc1cc(Br)ccc1O)c1cc(-c2ccc3c(c2)OCO3)on1	-11.8	76.6*	-1.4	-0.2	0.8	2.1	1.0
O=C1C(c2ccccc2)SC(=Nc2ccccc2)N1S(=O)(=O)c1ccccc1 (configuration not stated)	0.2	20.9*	0.2	.	.	-1.2	4.2
O=C(Nc1ccc2c(c1)C(=O)NC2=O)c1cccc(Cl)c1	-12.3	25.3*	-0.1	-0.3	-1.0	-1.5	1.5

Bioassay records as filed in PubChem BioAssay.
